Shown are actives, neighbours in structure and some others; about 9.3% of the full set was active somewhere.
Sm TGR inh: qHTS Assay for the Inhibitors of Schistosoma Mansoni Peroxiredoxins. AID 485364, 2010. hit rate 3% among 360,000. purified TGR, DTNB reduction, TNB absorbance 405 nm. Potency, µM (highest dose often 114 µM), for the others: top-dose activity change, negative = inhibition, most hits filed as inhibitors; note: potency is the fitted concentration of half-maximal effect; nearly all actives have a fitted effect of over 60% in size
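Kinetic colorimetric format: TGR-catalysed, NADPH-driven DTNB reduction monitored via TNB absorbance. Enzyme dispensed at 20 nM; compound exposure 15 min at room temperature before reaction start.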
Vaccinia Venus: qHTS for Stage-Specific Inhibitors of Vaccinia Orthopoxvirus: Venus Reporter Primary qHTS | Vaccinia virus Venus reporter expression, fluorescence | Potency, µM (doses to about 36.5 µM), without a hit: at the top dose activity change, negative = inhibition, usual class: inhibitors | hit rate 0.46% among 330,000 | AID 720580, 2013; calls by dose curve; tested in A549 cells; note: potency is the fitted concentration of half-maximal effect; nearly all actives have a fitted effect of over 30% in size
VACV mCherry inh: qHTS for Stage-Specific Inhibitors of Vaccinia Orthopoxvirus: mCherry Reporter Primary qHTS. Vaccinia virus mCherry reporter infection, fluorescence. hit rate 0.63% among 310,000. Potency, µM (top dose mostly 36.5 µM), without a hit: at the top dose activity change, negative = inhibition, actives largely listed as inhibitors. AID 720579, 2013; calls by dose curve; tested in A549 cells; note: potency is the fitted concentration of half-maximal effect; nearly all actives have a fitted effect of over 35% in size
HCV inhibitor: qHTS Assay for Inhibitors of Hepatitis C Virus (HCV) | Huh7.5.1 HCVcc-Cre infection, luciferase reporter, 44 h | Potency, µM (highest dose often 41.8 µM), inactives show at the highest dose activity change, negative = inhibition, actives largely listed as inhibitors | hit rate 3.4% among 340,000 | AID 651820, 2012; note: potency is the fitted concentration of half-maximal effect
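Antiviral activity was scored by luciferase reporter output from cells infected with HCVcc-Cre (~0.5 moi) in presence of compound, 44 h infection period, cells seeded 1,000/well 4 h prior.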
HCMV inh: qHTS Assay for inhibitors of the human cytomegalovirus (HCMV) | hit rate 4.5% among 410,000 | HFF cells, HCMV-luciferase reporter, 72 h; hits give low values | activity change, negative = inhibition, % at 57.5 µM | AID 1259415, 2018; in the data active = activity change below about -60%; inconclusive = no clear call, values can overlap the other calls; inactive = above about -39%
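Two compound doses tested in HFFs infected with HCMV-luciferase, MOI 1 PFU/cell, 72 h at 37C. Lysate luminescence read with OneGlo; data normalized against buffer-only and 10uM Salinomycin inhibitor controls.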
FMDV antiviral: High Throughput Screening for Foot and Mouth Disease Virus Antivirals; FMDV antiviral cell-based qHTS; Potency, µM (series often up to 57.9 µM), without a hit: top-dose activity change, negative = inhibition, usual class: inhibitors; hit rate 1.2% among 410,000; calls by dose curve; tested in HEK293T cells; note: read-out not given here; potency is the fitted concentration of half-maximal effect; nearly all actives have a fitted effect of over 45% in size
* marks the source's active call; other numbers are inactive results; i = inactive; ? = inconclusive; nt = no result given; ! = not active in a repeat; [ ] = another dose, or the depositor's remark. Unless noted, calls come from the whole dose curve; as a rule, active = well fitted curve in the direction sought with a large enough effect; inconclusive = small, poorly fitted or top-dose-only effect, or another doubt; inactive = no such curve, though single readings can be large; an effect the other way counts as inactive or inconclusive. % is set by controls: 0 for no effect and ±100 for the full control effect.

SMILES	Sm TGR inh	Vaccinia Venus	VACV mCherry inh	HCV inhibitor	HCMV inh	FMDV antiviral
O=CNCCCc1nc2ccccc2n1Cc1cccc2ccccc12	-22.8%	-20.4%	-3.1%	6.4%	17.5	-17.0%
Cn1c(=O)c2c(ncn2CC(=O)Nc2nc(-c3ccccc3Cl)cs2)n(C)c1=O	5.2%	nt	nt	?	-60.1*	12.6µM*
CCOc1ccc(-n2c(C)c(C(=O)OC)c3cc(O)ccc32)cc1	-15.4%	1.9%	?	-2.6%	-38.6	-11.1%
COCCn1c(C)cc(O)c(C(c2ccc(Cl)cc2)N2CCN(c3ccccc3)CC2)c1=O (stereo unspecified)	2.82µM*	-14.6%	-5.7%	nt	10.7	-24.8%
CSCSC1=C(C#N)C(c2ccc(Cl)cc2)C(C(C)=O)=C(C)N1 (stereo unspecified)	-21.2%	nt	nt	-25.7%	nt	nt
CCCc1c(-c2ccc(Cl)cc2)ncn1Cc1ccccc1OC	nt	-15.8%	-9.8%	nt	-2.9	?
O=C(Nc1ccc(C(F)(F)F)cc1)C1CCCN1S(=O)(=O)c1cccc2cccnc12 (stereo unspecified)	-28.1%	nt	nt	?	-74.5*	-27.8%
CC(NC(=O)c1cccnc1)c1ccc2c(c1)OCO2 (stereo unspecified)	8.9%	nt	nt	3.4%	13.3	4.1%
CCc1ccc(/C=C2\SC(=S)N(CCCC(=O)Nc3cc(C)on3)C2=O)cc1	nt	-8.6%	i	nt	?	15.8µM*
COc1ccc(NC(=O)C2CCN(c3nc4ccccc4[nH]3)CC2)cc1OC	-0.3%	-16.6%	-21.3%	nt	?	6.4%
COc1ccc(C(=O)N/N=C(\C)c2ccccn2)cc1OC	-1.2%	?	2.24µM*	?	-111.6*	?
CCCN(CC(=O)Nc1ccccc1C)C(=O)c1cccc(S(=O)(=O)N2CCc3ccccc3C2)c1	2.4%	-26.9%	-2.7%	22.4µM*	-13.2	-6.6%
Cc1cccc(NC(=O)CCn2cnnn2)c1	89.1µM*!	-1.7%	5.3%	16.7%	22.8	-3.3%
CCCN(c1c(C)n(C)n(-c2ccccc2)c1=O)S(=O)(=O)c1ccc(C)cc1	1.9%	-11.1%	-11.4%	nt	-8.8	-8.1%
O=C1c2ccccc2C(=O)c2c1cccc2-n1nnc2ccccc21	-4.8%	-10.9%[7.34 µM]	-16.1%[7.34 µM]	-14.0%	-15.2	-15.4%
Cc1nc(NCCc2ccc(S(N)(=O)=O)cc2)c2c(C)c(C)sc2n1	-4.3%	?	?	1µM*	-88.3*	22.4µM*
CCCCC(=O)O	nt	-1.3%	i	19.1%	nt	-10.7%
O=C(NCCCCc1ccccc1)c1nn(-c2ccccc2F)nc1CO	3.3%	-5.8%	-6.6%	nt	-20.1	0.0%
Cc1ccc(-n2c(C3CC3c3ccc(Cl)cc3)n[nH]c2=S)cc1 (stereo unspecified)	-0.9%	nt	nt	6.1%	-30.2	0.0%
Cc1ccc2[nH]c(CSc3nnc(NC(=O)c4ccc(Cl)cc4)s3)cc(=O)c2c1	7.5%	-0.7%	-1.9%	nt	9.2	-3.5%
Cc1[nH]c2ccccc2c1C(=O)C(=O)NCCCn1ccnc1	1.4%	-11.9%	-0.3%	7.1%	-22.0	-7.3%
Cc1nc(N)c(C#N)c(-c2ccccc2)c1C	-22.7%	-15.6%	nt	9.2%	-5.0	-21.9%
O=C1NC(=Nc2ccccc2)/C(=C/c2ccco2)S1	50.1µM*	nt	nt	11.2µM*	-25.1	3.9%
CCOC(=O)Cn1cc(/C=C/[N+](=O)[O-])c2ccccc21	nt	nt	nt	?	-74.3*	28.2µM*
COc1cc(OC)cc(-c2cc3nc(C)c(CCC(=O)NCc4ccc(Cl)cc4)c(C)n3n2)c1	0.5%	-21.5%	-5.1%	nt	-61.5*	12.6µM*
SMILES	Sm TGR inh	Vaccinia Venus	VACV mCherry inh	HCV inhibitor	HCMV inh	FMDV antiviral
Cc1ccc(NC(=O)C2=C(c3ccccc3)S(=O)(=O)CCS2(=O)=O)cc1	0.316µM*	?	?	11.2µM*	-98.8*	25.1µM*
C=CCn1c(NS(=O)(=O)c2ccccc2)c(S(=O)(=O)c2ccc(C)cc2)c2nc3ccccc3nc21	?	-7.7%	-14.2%	-13.6%	61.9	?
COc1ccc(NC(=O)CN(C)C(=O)c2c(-c3c(F)cccc3Cl)noc2C)cc1	17.7%	-10.5%	-21.5%	-24.3%	-30.1	-25.0%
O=C(CNCc1ccco1)Nc1ccc(Oc2ccccc2)cc1	4.8%	nt	nt	10.7%	18.7	14.5%
Cc1ccc(S(=O)(=O)Nc2cc(C)c(O)cc2C)cc1	-4.6%	-19.3%	-17.6%	-4.6%	-75.6*	-3.3%
FC(F)Sc1ccc(NC(=S)NC(c2ccccc2)c2ccccc2)cc1	8.3%	nt	nt	?	-97.6*	?
COc1ccccc1Nc1ccc(NC(=O)c2cccc([N+](=O)[O-])c2C)cc1	-5.1%	nt	nt	?	-62.4*	?
CCOc1ccc(-c2csc3nc[nH]c(=O)c23)cc1	7.3%	-4.7%	-19.7%	-4.6%	-2.2	-0.1%
c1cncc(Nc2c3ccccc3nc3ccccc23)c1	-3.3%	?	-25.1%	?	-85.9*	-18.4%
CC[C@H](C)C(N)c1cn([C@@H](CC(N)=O)C(=O)N2CCNCC2)nn1 (stereo partly specified)	-10.3%	-4.4%	-17.0%	-0.9%	-13.5	-22.7%
COc1ccc(CN(C)CC2CCCN(CCc3ccccc3C)C2)cc1O (stereo unspecified)	-23.0%	-25.9%	-13.0%	?	-31.3	-11.0%
Cc1nc(N2CCN(c3ccccc3)CC2)nc2c1C(=O)CC(c1ccccc1)C2 (stereo unspecified)	2.3%	nt	nt	-26.4%	9.9	-9.2%
O=C(C(=Cc1ccccc1)CN1CCCCC1)c1ccccc1	nt	?	-27.0%	2.24µM*	-75.7*	3.55µM*
O=C(CCS(=O)(=O)c1nc(-c2ccc3c(c2)OCO3)cc(C(F)(F)F)n1)Nc1ccc(Br)cc1	-8.9%	-12.1%	i	nt	-98.8*	?
COc1cccc(N=CC=C2OC(C)(C)C(C)(C)O2)c1	-30.1%	-11.1%	-7.8%	-27.8%	58.9	13.0%
O=C1Nc2cc(C(=O)NCCN3CCCCCC3)ccc2S/C1=C/c1ccccc1F	nt	12.6µM*	?	nt	-23.8	-20.7%
Cc1ccccc1CN(C)CCS(=O)(=O)c1cc(Cl)ccc1Cl	?	?	5.01µM*	-15.1%	-29.4	-16.1%
C#CCNC(=O)C1=C[C@H](c2ccc(C(F)(F)F)cc2)C[C@H](OCCCCO)O1	12.6µM*	-3.2%	i	?	1.8	-12.7%
COc1cc2cc(CCCOC(=O)c3cc(OC)c(OC)c(OC)c3)oc(=O)c2cc1OC	nt	-16.3%	i	-17.9%	13.7	-8.9%
O=C(O)c1cc(NC(=O)c2ccc([N+](=O)[O-])cc2)cc(NC(=O)c2ccc([N+](=O)[O-])cc2)c1	-7.1%	-21.8%	-8.5%	-4.6%	-29.6	-9.7%
NNC(=O)c1cccc(COc2ccc3c(c2)CCC3)c1	14.5%	-20.0%	-19.6%	0.0%	64.5	12.6µM*
O=C(Cc1ccc([N+](=O)[O-])cc1)Nc1ccc(Br)cn1	-15.7%	-19.4%	?	-15.0%	-61.2*	13.2%
CCN(CC)CCCN(C(=O)c1ccco1)c1nc(-c2ccc(Cl)cc2)cs1	2.5%	-21.2%	-22.4%	11.2µM*	35.0	-1.8%
CCS(=O)(=O)c1ccc(O)c(NC(=O)COc2ccc(Br)cc2)c1	nt	-0.1%	-22.1%	5.8%	?	-2.8%
CC[C@H](C)[C@@H]1NC(=O)CNC(=O)c2csc(n2)[C@H](C(C)(C)O)OC(=O)C(C)(C)[C@H](CCCC(C)(Cl)Cl)OC(=O)c2csc1n2	nt	6.31µM*	5.62µM*	nt	-78.8*	-14.5%

Compound activity: PubChem BioAssay, National Center for Advancing Translational Sciences (NCATS)
